Test results published in the supplement of paper PMC6555819.

What was measured:
Assay in all cases: PBM binding z-score (relative to random genomic background probes); higher = stronger binding; sequences stand for … in GC…GCGATTGACAGCGTAGAATGAAGG
[1] = test system: FXR:RXRa (NR concentration 270 nM, RXRa partner concentration 90 nM)
Summary of the method: (§1)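 Custom Agilent 4×180K protein-binding microarrays carried double-stranded probes. Their 34-nt variable regions held direct-repeat seeds, single-nucleotide variants, half-site ablations and random human genomic background sequences. Arrays were incubated 1 h with ligand-free nuclear receptor dimers in PBS pH 7.4, 2% milk, 0.02% Triton X-100, 1 mM DTT, 0.2 mg/mL BSA and 0.4 mg/ml salmon testes DNA. Antibodies against each partner (one per run) detected binding, and scanned fluorescence was regression-normalized. Binding z-scores use random background probes as reference.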

[2] = test system: LXRa:RXRa (NR concentration 270 nM, RXRa partner concentration 90 nM)
Summary of the method: as §1

[3] = test system: LXRa homodimer (NR concentration 270 nM)
Summary of the method: as §1

[4] = test system: LXRb:RXRa (NR concentration 270 nM, RXRa partner concentration 90 nM)
Summary of the method: as §1

[5] = test system: LXRb homodimer (NR concentration 270 nM)
Summary of the method: as §1

[6] = test system: PPARa:RXRa (NR concentration 270 nM, RXRa partner concentration 90 nM)
Summary of the method: as §1

[7] = test system: PPARg:RXRa (NR concentration 180 nM, RXRa partner concentration 90 nM)
Summary of the method: as §1

[8] = test system: PPARg:RXRa 270nM:90nM, anti-RXR (NR concentration 270 nM, RXRa partner concentration 90 nM)
Summary of the method: as §1

[9] = test system: PPARg:RXRa 30nM:10nM, anti-RXR (NR concentration 30 nM, RXRa partner concentration 10 nM)
Summary of the method: as §1

[10] = test system: PPARg:RXRa 90nM:30nM, anti-RXR (NR concentration 90 nM, RXRa partner concentration 30 nM)
Summary of the method: as §1

[11] = test system: PPARg:RXRa DBDmut IVT, anti-RXR (DBD mutation: RXRa K156A/R161A, NR concentration 270 nM, RXRa partner concentration 90 nM)
Summary of the method: as §1

[12] = test system: PPARg:RXRa IVT, anti-PPARg (NR concentration 270 nM, RXRa partner concentration 90 nM)
Summary of the method: as §1

[13] = test system: PPARg DBDmut:RXRa IVT, anti-PPARg (DBD mutation: PPARg1 K132A/R137A, NR concentration 270 nM, RXRa partner concentration 90 nM)
Summary of the method: as §1

[14] = test system: PPARg DBDmut IVT, anti-PPARg (DBD mutation: PPARg1 K132A/R137A, NR concentration 270 nM)
Summary of the method: as §1

[15] = test system: PPARg homodimer (NR concentration 180 nM)
Summary of the method: as §1

[16] = test system: PXR:RXRa (NR concentration 270 nM, RXRa partner concentration 90 nM)
Summary of the method: as §1

[17] = test system: PXR homodimer (NR concentration 270 nM)
Summary of the method: as §1

[18] = test system: RARa:RXR (NR concentration 270 nM, RXRa partner concentration 90 nM)
Summary of the method: as §1

[19] = test system: RARa homodimer (NR concentration 270 nM)
Summary of the method: as §1

[20] = test system: RARb:RXRa (NR concentration 270 nM, RXRa partner concentration 90 nM)
Summary of the method: as §1

| Sequence | PBM binding z-score [1] | PBM binding z-score [2] | PBM binding z-score [3] | PBM binding z-score [4] | PBM binding z-score [5] | PBM binding z-score [6] | PBM binding z-score [7] | PBM binding z-score [8] | PBM binding z-score [9] | PBM binding z-score [10] | PBM binding z-score [11] | PBM binding z-score [12] | PBM binding z-score [13] | PBM binding z-score [14] | PBM binding z-score [15] | PBM binding z-score [16] | PBM binding z-score [17] | PBM binding z-score [18] | PBM binding z-score [19] | PBM binding z-score [20] |
| --- | --- | --- | --- | --- | --- | --- | --- | --- | --- | --- | --- | --- | --- | --- | --- | --- | --- | --- | --- | --- |
| CTACCAAGGTGAACAAGGTCGATGATTACTATTC | 0.946 | 0.835 | 0.167 | 1.18 | -0.531 | 2.13 | 1.2 | 0.941 | 0.12 | 0.353 | 2.72 | 2.64 | 0.547 | 0.654 | 0.419 | 1.43 | 0.443 | 1.63 | 0.548 | 1.95 |
| CCTTACGGGGCACTGACAGGTTATAGCATTTGGA | -0.345 | 0.0473 | -0.267 | 0.0491 | -0.831 | 0.455 | 0.465 | -0.156 | -0.0268 | -0.232 | 1.49 | 0.641 | -0.296 | -0.753 | 0.227 | -0.0592 | -0.274 | 0.21 | 0.0601 | 1.03 |
| TCGTGTAGATCAGCAGGTTAAGAAAGCTGGCCAA | -0.188 | 0.0517 | -0.312 | 0.0213 | -0.844 | 0.437 | -0.564 | 0.79 | 1.98 | 1.42 | 1.06 | -0.357 | -0.818 | -0.881 | 0.306 | -0.0142 | -0.356 | 0.167 | -0.19 | -0.0644 |
| TCATATAGGTACATGCTAGGTGAAAGTCCGATCT | 0.846 | 1.11 | 0.242 | 0.622 | 0.134 | 1.15 | 0.699 | 2.04 | 3.56 | 2.99 | 2.58 | 1.73 | 0.847 | 1.54 | 0.444 | 0.528 | 0.248 | 0.868 | 0.997 | 0.432 |
| CCTAGCAGGCCCGGGTCACTCAAGCATTTCGCTT | 1.18 | 1.11 | -0.362 | 1.25 | -0.958 | 2.17 | -0.225 | 0.755 | -0.825 | 0.0676 | -0.956 | -0.289 | -1.26 | -1.82 | 0.788 | 1.78 | -0.484 | 2.49 | -0.473 | 1.63 |
| TCTGCTAGGTCAGTTGGTCAGGTAACGAGCTGCC | 1.03 | 0.456 | -0.298 | 0.248 | 0.236 | 1.48 | 0.452 | 1.74 | 1.15 | 1.3 | 2.56 | 3.24 | 0.0917 | 0.385 | 0.478 | 0.0993 | -0.744 | 0.735 | -0.871 | 3.3 |
| GCGGACAGGTGAAACGCAGGTAACTCAGGGTGGC | -0.363 | -0.0756 | -0.541 | -0.243 | -1.43 | 0.799 | 0.338 | -0.205 | -1.01 | -0.756 | 1.08 | 0.64 | -0.773 | -1.81 | -0.69 | -0.362 | -0.597 | 0.177 | -1.07 | 0.934 |
